Holding throughout (assay): DAPPL (digital affinity profiling via proximity ligation, sequencing); 10 mM Tris-HCl pH 7.5, 50 mM NaCl, 1 mM DTT, 4% glycerol, room temperature, 30 min; GST-TFs on glutathione beads, 16-mer random dsDNA library, 0.1% formaldehyde crosslink after washing; high values mean tight binding
In one assay the target is T1, FEV (Homo sapiens, UniProt Q99581 1-238).
T1 sequence: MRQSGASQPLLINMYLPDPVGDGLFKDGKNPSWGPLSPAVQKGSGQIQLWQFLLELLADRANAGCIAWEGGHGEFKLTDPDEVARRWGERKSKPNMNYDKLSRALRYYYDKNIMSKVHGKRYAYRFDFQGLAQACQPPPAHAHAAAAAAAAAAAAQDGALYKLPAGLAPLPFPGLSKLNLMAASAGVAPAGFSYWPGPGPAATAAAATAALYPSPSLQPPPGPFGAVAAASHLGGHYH
The following applies: protein: recombinant; tags: N-terminal GST; dsDNA, one strand shown. Put shortly:
(§1)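 A tag-only sample was pooled with DNA-barcoded human transcription factors that had been expressed in yeast as GST fusions and captured on glutathione beads. The pools were incubated for 30 min at room temperature with 200 nmole of a random double-stranded 16-mer DNA library in Tris/NaCl/DTT/glycerol buffer, then washed, crosslinked with 0.1% formaldehyde, proximity-ligated (BsaI/T4 ligase, 1 h, 37 °C), PCR-amplified and sequenced on an Illumina NextSeq500. Binding signal is each hexamer's read frequency for a factor divided by its frequency for the tag-only sample.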

Another assay deals with ETV5 (Homo sapiens, UniProt P41161 1-510). As to conditions: protein: recombinant; tags: N-terminal GST; dsDNA, one strand shown. The procedure, abridged: as §1
ETV5, sequence (P41161 whole entry): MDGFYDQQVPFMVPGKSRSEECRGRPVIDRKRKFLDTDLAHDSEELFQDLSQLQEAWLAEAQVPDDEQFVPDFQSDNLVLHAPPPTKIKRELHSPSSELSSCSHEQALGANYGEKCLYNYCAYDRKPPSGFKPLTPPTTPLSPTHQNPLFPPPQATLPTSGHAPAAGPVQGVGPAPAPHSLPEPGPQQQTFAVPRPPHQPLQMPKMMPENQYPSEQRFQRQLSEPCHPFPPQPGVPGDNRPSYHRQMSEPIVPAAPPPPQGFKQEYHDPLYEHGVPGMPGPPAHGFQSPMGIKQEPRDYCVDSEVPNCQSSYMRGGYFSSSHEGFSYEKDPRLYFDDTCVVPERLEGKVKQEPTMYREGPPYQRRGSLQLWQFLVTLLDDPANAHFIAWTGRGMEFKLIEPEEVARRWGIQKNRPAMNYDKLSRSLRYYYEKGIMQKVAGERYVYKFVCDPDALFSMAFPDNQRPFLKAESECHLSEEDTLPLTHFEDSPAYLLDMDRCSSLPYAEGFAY
The next assay has as its target HSF1 (Homo sapiens, UniProt Q00613 1-529). The following applies: protein: recombinant; tags: N-terminal GST; chain copies: 3; dsDNA, one strand shown. Put shortly:
as §1

In the next assay the target is T2, SPIC (Homo sapiens, UniProt Q8N5J4 1-248).
T2 sequence: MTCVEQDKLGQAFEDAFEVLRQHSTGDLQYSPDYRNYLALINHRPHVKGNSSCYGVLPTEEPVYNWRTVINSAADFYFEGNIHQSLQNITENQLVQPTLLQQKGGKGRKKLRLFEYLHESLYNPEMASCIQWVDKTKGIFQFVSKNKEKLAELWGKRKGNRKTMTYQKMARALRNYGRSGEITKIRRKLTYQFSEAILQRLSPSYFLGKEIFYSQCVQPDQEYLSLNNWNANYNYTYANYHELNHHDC
The following applies: protein: recombinant; tags: N-terminal GST; dsDNA, one strand shown. Put shortly:
as §1

A further assay deals with ELF4 (Homo sapiens, UniProt Q99607 1-663). The following applies: protein: recombinant; tags: N-terminal GST; dsDNA, one strand shown. The procedure, abridged: as §1
ELF4, sequence (Q99607 whole entry): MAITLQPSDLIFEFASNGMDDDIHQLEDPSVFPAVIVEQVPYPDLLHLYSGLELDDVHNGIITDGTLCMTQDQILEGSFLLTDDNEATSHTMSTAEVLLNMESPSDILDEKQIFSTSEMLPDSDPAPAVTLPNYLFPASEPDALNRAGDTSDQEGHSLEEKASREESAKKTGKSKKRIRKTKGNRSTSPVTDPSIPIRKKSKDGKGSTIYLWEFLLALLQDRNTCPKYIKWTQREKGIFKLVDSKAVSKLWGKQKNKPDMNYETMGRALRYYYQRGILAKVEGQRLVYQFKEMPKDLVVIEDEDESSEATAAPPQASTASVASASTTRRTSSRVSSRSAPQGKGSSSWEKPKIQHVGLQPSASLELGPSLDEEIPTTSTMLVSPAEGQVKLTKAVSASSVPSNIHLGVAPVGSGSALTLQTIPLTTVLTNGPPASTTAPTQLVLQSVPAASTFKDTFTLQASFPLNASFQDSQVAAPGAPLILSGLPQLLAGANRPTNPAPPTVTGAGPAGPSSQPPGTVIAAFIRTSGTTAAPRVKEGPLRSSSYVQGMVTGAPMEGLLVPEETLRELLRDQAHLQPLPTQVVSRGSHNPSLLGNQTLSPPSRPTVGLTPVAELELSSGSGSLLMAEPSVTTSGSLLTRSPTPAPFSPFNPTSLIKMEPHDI
In the next assay the target is T3, ELK4 (Homo sapiens, UniProt P28324-2 1-405).
T3 sequence: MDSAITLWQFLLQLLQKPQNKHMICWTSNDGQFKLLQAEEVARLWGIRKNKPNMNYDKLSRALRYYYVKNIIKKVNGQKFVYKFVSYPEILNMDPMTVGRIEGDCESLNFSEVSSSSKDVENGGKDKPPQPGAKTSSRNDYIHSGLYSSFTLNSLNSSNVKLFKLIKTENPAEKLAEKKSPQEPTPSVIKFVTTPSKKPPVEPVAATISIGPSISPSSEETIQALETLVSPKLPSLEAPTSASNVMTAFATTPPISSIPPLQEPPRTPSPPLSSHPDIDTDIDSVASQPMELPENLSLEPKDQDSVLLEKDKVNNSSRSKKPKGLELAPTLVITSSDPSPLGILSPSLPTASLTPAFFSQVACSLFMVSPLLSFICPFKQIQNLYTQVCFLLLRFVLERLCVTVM
As to conditions: protein: recombinant; tags: N-terminal GST; dsDNA, one strand shown. The procedure, abridged: as §1

The next assay has as its target T4, ETV2 (Homo sapiens, UniProt O00321 1-342).
T4 sequence: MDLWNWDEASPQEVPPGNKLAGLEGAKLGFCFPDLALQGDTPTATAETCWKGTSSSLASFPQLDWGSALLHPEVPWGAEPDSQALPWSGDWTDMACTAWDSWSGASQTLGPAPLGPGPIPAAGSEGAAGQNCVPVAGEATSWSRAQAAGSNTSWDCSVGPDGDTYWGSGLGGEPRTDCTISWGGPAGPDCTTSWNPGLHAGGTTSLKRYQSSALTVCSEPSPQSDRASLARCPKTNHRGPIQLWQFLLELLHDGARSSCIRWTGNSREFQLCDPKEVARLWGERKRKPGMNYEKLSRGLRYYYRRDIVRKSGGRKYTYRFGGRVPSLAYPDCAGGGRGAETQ
The following applies: protein: recombinant; tags: N-terminal GST; dsDNA, one strand shown. The procedure, abridged:
as §1

The next assay addresses T5, ELF3 (Homo sapiens, UniProt P78545 1-371).
T5 sequence: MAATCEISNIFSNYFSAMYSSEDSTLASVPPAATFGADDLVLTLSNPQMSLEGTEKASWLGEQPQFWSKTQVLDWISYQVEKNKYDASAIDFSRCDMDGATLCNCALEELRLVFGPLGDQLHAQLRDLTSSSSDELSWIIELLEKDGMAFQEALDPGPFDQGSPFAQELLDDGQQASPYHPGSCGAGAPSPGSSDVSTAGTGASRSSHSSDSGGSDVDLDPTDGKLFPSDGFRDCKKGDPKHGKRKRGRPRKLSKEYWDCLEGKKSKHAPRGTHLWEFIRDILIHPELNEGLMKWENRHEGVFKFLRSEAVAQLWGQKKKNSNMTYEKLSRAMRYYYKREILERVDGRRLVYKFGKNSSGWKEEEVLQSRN
The following applies: protein: recombinant; tags: N-terminal GST; dsDNA, one strand shown. Put shortly: as §1

In a further assay the target is CRX (Homo sapiens, UniProt O43186 1-299). The following applies: protein: recombinant; tags: N-terminal GST; dsDNA, one strand shown. Put shortly: as §1
CRX, sequence (O43186 whole entry): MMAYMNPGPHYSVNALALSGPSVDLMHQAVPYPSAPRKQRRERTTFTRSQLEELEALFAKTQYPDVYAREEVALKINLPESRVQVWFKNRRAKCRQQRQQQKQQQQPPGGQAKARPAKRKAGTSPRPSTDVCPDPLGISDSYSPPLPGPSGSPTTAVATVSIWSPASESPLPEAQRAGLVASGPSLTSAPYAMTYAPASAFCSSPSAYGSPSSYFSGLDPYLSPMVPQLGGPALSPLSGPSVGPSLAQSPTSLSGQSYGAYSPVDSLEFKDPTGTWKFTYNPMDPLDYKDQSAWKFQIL
A further assay concerns the target ETV1 (Homo sapiens, UniProt P50549 1-477). The following applies: protein: recombinant; tags: N-terminal GST; dsDNA, one strand shown. Put shortly:
as §1

The target in another assay is T6, ERF (Homo sapiens, UniProt P50548 1-548).
T6 sequence: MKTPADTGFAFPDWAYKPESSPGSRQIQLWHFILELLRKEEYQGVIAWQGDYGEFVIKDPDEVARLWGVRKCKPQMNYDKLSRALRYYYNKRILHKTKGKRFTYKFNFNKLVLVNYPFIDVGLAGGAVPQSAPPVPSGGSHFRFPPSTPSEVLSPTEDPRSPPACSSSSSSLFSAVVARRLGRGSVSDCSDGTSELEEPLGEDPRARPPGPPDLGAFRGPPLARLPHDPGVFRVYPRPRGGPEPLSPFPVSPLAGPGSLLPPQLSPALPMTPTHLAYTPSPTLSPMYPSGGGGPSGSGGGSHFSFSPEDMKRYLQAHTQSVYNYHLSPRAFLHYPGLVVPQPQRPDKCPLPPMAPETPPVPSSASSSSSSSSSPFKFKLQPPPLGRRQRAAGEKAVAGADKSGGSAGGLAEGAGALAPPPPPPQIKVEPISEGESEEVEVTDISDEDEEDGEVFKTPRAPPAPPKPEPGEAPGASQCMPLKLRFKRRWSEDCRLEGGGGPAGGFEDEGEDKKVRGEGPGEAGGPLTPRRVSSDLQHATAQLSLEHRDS
As to conditions: protein: recombinant; tags: N-terminal GST; dsDNA, one strand shown. The procedure, abridged:
as §1

The next assay deals with T7, ETV3L (Homo sapiens, UniProt Q6ZN32 1-361).
T7 sequence: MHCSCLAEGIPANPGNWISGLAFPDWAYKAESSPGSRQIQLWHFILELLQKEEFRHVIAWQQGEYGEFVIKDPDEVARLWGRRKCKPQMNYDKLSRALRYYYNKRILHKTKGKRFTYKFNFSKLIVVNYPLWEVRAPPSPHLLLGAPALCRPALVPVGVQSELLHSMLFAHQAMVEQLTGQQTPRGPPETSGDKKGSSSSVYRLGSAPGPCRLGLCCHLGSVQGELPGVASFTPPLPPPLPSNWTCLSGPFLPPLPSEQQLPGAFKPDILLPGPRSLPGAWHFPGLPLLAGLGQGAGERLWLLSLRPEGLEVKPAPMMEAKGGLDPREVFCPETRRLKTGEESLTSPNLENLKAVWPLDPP
The following applies: protein: recombinant; tags: N-terminal GST; dsDNA, one strand shown. The procedure, abridged:
as §1

For another assay, the target named is T8, ETS2 (Homo sapiens, UniProt P15036 1-469).
T8 sequence: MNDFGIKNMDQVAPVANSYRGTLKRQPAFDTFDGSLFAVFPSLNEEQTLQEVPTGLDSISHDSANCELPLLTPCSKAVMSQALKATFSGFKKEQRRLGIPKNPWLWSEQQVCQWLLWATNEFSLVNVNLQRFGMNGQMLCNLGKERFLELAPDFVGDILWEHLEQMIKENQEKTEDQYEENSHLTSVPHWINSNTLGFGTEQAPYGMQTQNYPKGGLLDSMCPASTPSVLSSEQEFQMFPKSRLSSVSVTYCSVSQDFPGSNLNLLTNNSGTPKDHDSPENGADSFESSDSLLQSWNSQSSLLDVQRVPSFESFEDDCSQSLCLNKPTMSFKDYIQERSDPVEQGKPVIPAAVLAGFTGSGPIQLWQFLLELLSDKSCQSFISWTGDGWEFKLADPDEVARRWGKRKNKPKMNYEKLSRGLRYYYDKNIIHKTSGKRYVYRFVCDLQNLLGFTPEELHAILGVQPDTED
The following applies: protein: recombinant; tags: N-terminal GST; dsDNA, one strand shown. Put shortly:
as §1

The target of another assay is T9, SPDEF (Homo sapiens, UniProt O95238 1-335).
T9 sequence: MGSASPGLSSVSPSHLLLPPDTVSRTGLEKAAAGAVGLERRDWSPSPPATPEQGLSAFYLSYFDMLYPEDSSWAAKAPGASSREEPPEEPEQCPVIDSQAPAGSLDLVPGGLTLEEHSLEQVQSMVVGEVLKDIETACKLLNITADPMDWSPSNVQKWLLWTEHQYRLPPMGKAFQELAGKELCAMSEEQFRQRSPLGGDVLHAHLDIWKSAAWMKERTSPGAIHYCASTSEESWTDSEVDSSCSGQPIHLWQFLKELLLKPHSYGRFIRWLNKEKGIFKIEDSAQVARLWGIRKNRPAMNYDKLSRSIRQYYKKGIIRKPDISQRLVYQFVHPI
As to conditions: protein: recombinant; tags: N-terminal GST; dsDNA, one strand shown. The procedure, abridged:
as §1

A further assay addresses T10, ETV7 (Homo sapiens, UniProt Q9Y603 1-341).
T10 sequence: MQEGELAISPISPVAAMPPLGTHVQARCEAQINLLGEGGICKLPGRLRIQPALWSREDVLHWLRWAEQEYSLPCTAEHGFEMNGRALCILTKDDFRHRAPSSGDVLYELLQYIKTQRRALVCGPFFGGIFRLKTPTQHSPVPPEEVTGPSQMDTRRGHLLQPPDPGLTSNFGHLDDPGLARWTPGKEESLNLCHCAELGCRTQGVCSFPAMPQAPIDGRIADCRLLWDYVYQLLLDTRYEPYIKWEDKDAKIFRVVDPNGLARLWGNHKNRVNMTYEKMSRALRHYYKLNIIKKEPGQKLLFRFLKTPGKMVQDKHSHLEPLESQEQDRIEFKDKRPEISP
As to conditions: protein: recombinant; tags: N-terminal GST; dsDNA, one strand shown. Put shortly: as §1

For another assay, the target named is T11, ELF5 (Homo sapiens, UniProt Q9UKW6-2 1-255).
T11 sequence: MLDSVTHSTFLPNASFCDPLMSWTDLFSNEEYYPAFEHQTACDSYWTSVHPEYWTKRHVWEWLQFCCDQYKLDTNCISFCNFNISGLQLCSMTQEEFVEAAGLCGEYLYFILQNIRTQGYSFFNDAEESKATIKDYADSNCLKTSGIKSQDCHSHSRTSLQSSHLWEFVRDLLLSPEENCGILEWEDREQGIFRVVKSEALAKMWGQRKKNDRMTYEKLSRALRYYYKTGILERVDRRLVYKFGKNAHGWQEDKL
As to conditions: protein: recombinant; tags: N-terminal GST; dsDNA, one strand shown. The procedure, abridged:
as §1

In a further assay the target is T12, ETV3 (Homo sapiens, UniProt P41162-2 1-143).
T12 sequence: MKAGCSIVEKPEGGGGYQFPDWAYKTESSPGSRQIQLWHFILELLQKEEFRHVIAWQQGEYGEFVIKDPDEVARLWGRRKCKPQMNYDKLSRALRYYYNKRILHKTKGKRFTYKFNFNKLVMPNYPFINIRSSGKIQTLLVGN
The following applies: protein: recombinant; tags: N-terminal GST; dsDNA, one strand shown. Put shortly:
as §1

The next assay concerns the target ETV6 (Homo sapiens, UniProt P41212 1-452). As to conditions: protein: recombinant; tags: N-terminal GST; dsDNA, one strand shown. The procedure, abridged: as §1

This note sets out measurements from paper PMC7862700, “An all-to-all approach to the identification of sequence-specific readers for epigenetic DNA modifications on cytosine”.

ETV6, sequence (P41212 whole entry): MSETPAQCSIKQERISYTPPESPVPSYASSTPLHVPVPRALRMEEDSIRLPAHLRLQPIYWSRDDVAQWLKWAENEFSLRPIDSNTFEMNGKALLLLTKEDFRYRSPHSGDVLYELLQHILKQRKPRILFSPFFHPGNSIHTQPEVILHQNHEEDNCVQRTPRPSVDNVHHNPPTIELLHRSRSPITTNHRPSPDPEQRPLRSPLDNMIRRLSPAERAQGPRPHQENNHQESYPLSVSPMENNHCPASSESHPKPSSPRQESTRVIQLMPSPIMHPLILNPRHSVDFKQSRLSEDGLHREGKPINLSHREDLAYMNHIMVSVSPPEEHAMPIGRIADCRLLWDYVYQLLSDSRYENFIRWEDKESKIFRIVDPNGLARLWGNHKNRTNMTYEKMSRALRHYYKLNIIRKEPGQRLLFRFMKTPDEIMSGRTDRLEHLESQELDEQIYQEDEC
ETV1, sequence (P50549 whole entry): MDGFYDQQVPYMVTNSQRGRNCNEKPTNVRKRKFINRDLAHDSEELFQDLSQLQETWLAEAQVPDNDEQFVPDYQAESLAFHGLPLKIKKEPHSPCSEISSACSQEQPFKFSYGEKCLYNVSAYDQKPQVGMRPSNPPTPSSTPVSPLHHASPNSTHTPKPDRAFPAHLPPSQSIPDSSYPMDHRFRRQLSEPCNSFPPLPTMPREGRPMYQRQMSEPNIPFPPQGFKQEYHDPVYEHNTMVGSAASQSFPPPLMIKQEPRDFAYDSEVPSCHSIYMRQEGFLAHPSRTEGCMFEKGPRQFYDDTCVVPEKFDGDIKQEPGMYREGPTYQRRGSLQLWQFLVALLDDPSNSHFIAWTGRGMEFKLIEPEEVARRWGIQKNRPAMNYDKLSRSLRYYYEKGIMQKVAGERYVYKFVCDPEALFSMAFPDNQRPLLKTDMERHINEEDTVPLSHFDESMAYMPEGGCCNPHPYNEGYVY
HSF1, sequence (Q00613 whole entry): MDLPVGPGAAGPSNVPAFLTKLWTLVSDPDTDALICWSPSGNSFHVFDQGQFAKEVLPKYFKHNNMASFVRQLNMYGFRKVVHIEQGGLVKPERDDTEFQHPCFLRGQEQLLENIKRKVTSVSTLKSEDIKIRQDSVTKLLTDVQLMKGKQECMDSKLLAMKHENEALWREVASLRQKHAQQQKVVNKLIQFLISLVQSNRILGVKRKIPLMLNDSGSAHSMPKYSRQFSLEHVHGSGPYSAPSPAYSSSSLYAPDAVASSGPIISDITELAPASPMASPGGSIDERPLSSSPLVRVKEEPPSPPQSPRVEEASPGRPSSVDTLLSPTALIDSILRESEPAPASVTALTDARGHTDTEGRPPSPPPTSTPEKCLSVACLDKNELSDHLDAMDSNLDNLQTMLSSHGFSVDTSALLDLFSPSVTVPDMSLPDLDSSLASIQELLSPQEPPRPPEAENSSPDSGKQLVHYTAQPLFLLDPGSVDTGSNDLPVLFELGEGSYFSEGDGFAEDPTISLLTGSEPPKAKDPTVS

Consider AACCTA, for which the binding signal in the assay with FEV is 1.08 fold enrichment (6-mer frequency, TF over GST control); in the assay with ETV5 it was 1.03 fold enrichment (6-mer frequency, TF over GST control); in the assay with HSF1 it was 1.18 fold enrichment (6-mer frequency, TF over GST control); with SPIC, 1.03 fold enrichment (6-mer frequency, TF over GST control); in the assay with ELF4 it was 1.15 fold enrichment (6-mer frequency, TF over GST control); in the assay with ELK4, 1.07 fold enrichment (6-mer frequency, TF over GST control). Moreover, the binding signal with ETV2 was 1.27 fold enrichment (6-mer frequency, TF over GST control); with ELF3, 1.16 fold enrichment (6-mer frequency, TF over GST control); with CRX it was 1.2 fold enrichment (6-mer frequency, TF over GST control); in the assay with ETV1, 1.1 fold enrichment (6-mer frequency, TF over GST control); in the assay with ERF, 1.03 fold enrichment (6-mer frequency, TF over GST control); in the assay with ETV3L, 1.05 fold enrichment (6-mer frequency, TF over GST control). Also, the binding signal is 1.11 fold enrichment (6-mer frequency, TF over GST control) with ETS2; 1.08 fold enrichment (6-mer frequency, TF over GST control) in the assay with SPDEF; 1.03 fold enrichment (6-mer frequency, TF over GST control) in the assay with ETV7; 1.07 fold enrichment (6-mer frequency, TF over GST control) in the assay with ELF5; 1.07 fold enrichment (6-mer frequency, TF over GST control) with ETV3; 1.1 fold enrichment (6-mer frequency, TF over GST control) in the assay with ETV6.
